In the library only some 9.9% were active in any assay of this set; here they are far more common.
Tau fibril ThT – qHTS for Inhibitors of Tau Fibril Formation, Thioflavin T Binding. Microtubule-associated protein tau (Homo sapiens), P10636. recombinant tau K18 P301L, heparin-induced fibrillization, ThT fluorescence. Potency, µM (top dose mostly 57.4 µM), inactives show at the highest dose activity, negative = inhibition, usual class: inhibitors. 270,000 tested, 2.1% active; active = well fitted curve in the direction sought with a large enough effect; inconclusive = small, poorly fitted or top-dose-only effect, or another doubt; inactive = no such curve, though single readings can be large; an effect the other way counts as inactive or inconclusive; note: potency is the fitted concentration of half-maximal effect; % is set by controls: 0 for no effect and ±100 for the full control effect; nearly all actives have a fitted effect of over 55% in size
Target sequence (P10636 561-689 P618L limits assumed): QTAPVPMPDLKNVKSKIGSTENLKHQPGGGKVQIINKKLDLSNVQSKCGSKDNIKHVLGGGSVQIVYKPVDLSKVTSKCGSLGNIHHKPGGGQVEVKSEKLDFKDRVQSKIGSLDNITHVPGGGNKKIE
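K18 P301L tau (15 uM + 0.24 uM Alexa 594-tagged), heparin 20 uM, NaOAc pH 7, 6 h 37 C; ThT 30 uM, 1 h RT, ex 450/em 510 nm.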
ALDH1A1 inh-1 – qHTS Assay for Inhibitors of Aldehyde Dehydrogenase 1 (ALDH1A1) | Purified ALDH1A1, NADH fluorescence, propionaldehyde substrate | Potency, µM (series often up to 75.3 µM), without a hit: top-dose activity, negative = inhibition, usual class: inhibitors | 220,000 tested, 7.3% active | AID 1030, 2008;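 note: potency is the fitted concentration of half-maximal effect; plate controls were no enzyme wells and a reference inhibitor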
JMJD2E inh – qHTS Assay for Inhibitors of Human Jumonji Domain Containing 2E (JMJD2E); JMJD2E catalytic domain, FDH-coupled NADH fluorescence (FDH is formaldehyde dehydrogenase); Potency, µM (highest dose often 57.1 µM), inactives show at the top dose activity change, negative = inhibition, most hits filed as inhibitors; 230,000 tested, 1.6% active; Lysine-specific demethylase 4E (Homo sapiens), B2RXH2;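 note: potency is the fitted concentration of half-maximal effect; 0% = wells with enzyme and -100% = buffer wells without enzyme; nearly all actives have a fitted effect of over 50% in size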
Tau fluor cs – Counterscreen qHTS for Inhibitors of Tau Fibril Formation, Fluorescence Polarization. AID 1463, 2008. tau K18 P301L Alexa594 fluorescence, heparin fibrillization. Potency, µM (doses to about 57.7 µM), without a hit: at the top dose activity change, negative = decrease. 280,000 tested, 0.93% active; active = well fitted curve in the direction sought with a large enough effect; inconclusive = small, poorly fitted or top-dose-only effect, or another doubt; inactive = no such curve, though single readings can be large; an effect the other way counts as inactive or inconclusive; note: potency is the fitted concentration of half-maximal effect; % is set by controls: 0 for no effect and ±100 for the full control effect; nearly all actives have a fitted effect of over 55% in size
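Human K18 P301L tau (15 uM unlabeled plus 0.24 uM Alexa 594-labeled, final) in 100 mM sodium acetate pH 7 was mixed with compound and 20 uM heparin and incubated 6 hr at 37 C.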
HPGD inh – qHTS Assay for Inhibitors of HPGD (15-Hydroxyprostaglandin Dehydrogenase); purified HPGD, NADH fluorescence kinetic, PGE2 substrate; AID 894, 2007; 150,000 tested, 4.3% active; 15-hydroxyprostaglandin dehydrogenase [NAD(+)] (Homo sapiens), P15428; Potency, µM, for inactives: top-dose activity change, negative = inhibition, usual class: inhibitors; note: potency is the fitted concentration of half-maximal effect; % is set by controls: 0 for no effect and ±100 for the full control effect
Target sequence (P15428 whole entry, looked up): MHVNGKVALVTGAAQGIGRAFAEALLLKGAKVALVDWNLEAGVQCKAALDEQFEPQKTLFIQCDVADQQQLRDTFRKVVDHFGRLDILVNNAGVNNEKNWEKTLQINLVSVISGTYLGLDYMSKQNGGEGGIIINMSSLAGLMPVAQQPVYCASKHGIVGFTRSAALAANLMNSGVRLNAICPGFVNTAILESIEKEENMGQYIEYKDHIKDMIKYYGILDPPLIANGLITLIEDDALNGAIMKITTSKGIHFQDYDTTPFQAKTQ
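20 nM HPGD preincubated 15 min at room temperature with compound in 50 mM Tris-HCl pH 8, 0.01% Tween 20. Started with 1 mM NAD+ and 30 uM prostaglandin E2; NADH fluorescence (360/450 nm) read 5 times over 30-s intervals, last minus first.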
Tau FP inhib – qHTS for Inhibitors of Tau Fibril Formation, Fluorescence Polarization; Microtubule-associated protein tau (Homo sapiens), P10636; K18 P301L tau heparin fibrillization, Alexa594 FP, 6 h; Potency, µM (highest dose often 57.7 µM), inactives show at the top dose activity, negative = inhibition, actives largely listed as inhibitors; 280,000 tested, 0.39% active; active = well fitted curve in the direction sought with a large enough effect; inconclusive = small, poorly fitted or top-dose-only effect, or another doubt; inactive = no such curve, though single readings can be large; an effect the other way counts as inactive or inconclusive; note: potency is the fitted concentration of half-maximal effect; % is set by controls: 0 for no effect and ±100 for the full control effect; nearly all actives have a fitted effect of over 55% in size
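Heparin (20 uM) drove fibril formation of recombinant tau K18 P301L, 15 uM unlabeled with 0.24 uM Alexa 594 label, for 6 hr at 37 C in 100 mM sodium acetate pH 7. Fluorescence polarization (555/632 nm) read 1 hr after 30 uM ThT.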
ALDH1A1 inh-2 – Inhibitors of Aldehyde Dehydrogenase 1 (ALDH1A1): Followup Confirmation and Counterscreen | shares compounds with ALDH1A1 inh-1 | purified ALDH1A1, NADH fluorescence, propionaldehyde/NAD+ | Potency, µM (highest dose often 57.1 µM), for inactives: top-dose activity change, negative = inhibition, most hits filed as inhibitors | 90 tested, 90% active | AID 493210, 2011; calls by dose curve
tau sediment – Sedimentation Assay for Inhibitors of Tau Fibrillization; shares compounds with Tau fibril ThT; recombinant tau K18 P301L (four-repeat tau fragment), sedimentation SDS-PAGE densitometry; inhibition, % at 100 µM; 110 tested, 50% active; AID 1720, 2009; in the data active = inhibition above about 40%; inconclusive = no clear call, values can overlap the other calls; inactive = below about 18%
Starred values were filed as active, the others as inactive; ? = inconclusive; / = no result shown; [ ] = dose if it differs, or a comment. Unless noted, calls come from the whole dose curve; as a rule, active = well fitted inhibition curve with a large enough effect (not every such curve was filed as active); inconclusive = small, poorly fitted or top-dose-only effect, or another doubt; inactive = no such curve, though single readings can be large or run the other way.

SMILES	Tau fibril ThT	ALDH1A1 inh-1	JMJD2E inh	Tau fluor cs	HPGD inh	Tau FP inhib	ALDH1A1 inh-2	others
CCC(=O)NC1Cc2ccccc2C(c2ccccc2)C1 (stereo unspecified)	0.0%	-6.1%	/	-4.8%	/	-5.1%	/
Cc1cccc2c1N(CCCOc1ccccc1)C(=O)C2=O	?	0.0355µM*	2.7%	-10.3%	28.2µM*	-0.9%	0.0447µM*
COC(=O)c1ccsc1NC(=O)CSc1nnnn1-c1ccccc1SC	-14.8%	0.126µM*	-3.8%	-25.3%	-24.5%	-3.0%	0.316µM*
N#Cc1cccc(NC(=O)c2ccc3c(c2)N(Cc2cccc(Cl)c2)C(=O)c2ccccc2S3(=O)=O)c1	16.0%	/	/	-22.1%	/	12.6µM*	/	tau sediment=4.0
Cc1ccc(CNC(=O)C2CCCN(c3nc4ccccc4n4cccc34)C2)cc1 (stereo unspecified)	-4.2%	/	/	-13.0%	/	-2.8%	/
O=C(CC1(O)C(=O)N(Cc2ccccc2)c2ccccc21)c1ccncc1 (stereo unspecified)	?	0.0708µM*	-1.0%	-12.6%	-20.1%	-5.3%	0.251µM*
O=C(C(c1ccccc1)c1ccccc1)N1CCN(Cc2ccc(Br)cc2)CC1	-17.7%	-7.9%	2.2%	-12.4%	-20.7%	6.2%	/
COC(=O)c1ccc(NC(=O)CC2C(=O)N(c3cccc(C)c3)C(=O)N2C2CCCC2)cc1 (stereo unspecified)	-3.0%	/	/	?	/	-11.2%	/
Cc1ccc(S(=O)(=O)/C=C/C#N)cc1	?	0.0562µM*	/	-4.6%	/	-19.7%	0.0631µM*
Cc1ccc(-n2c(SCC(=O)Nc3ccc4c(c3)OCO4)nnc2-c2cccs2)cc1	1.8%	-3.4%	?	-12.8%	-29.6%	-3.6%	/
Cc1ccc(S(=O)(=O)N[C@@H](Cc2ccccc2)C(=O)CCl)cc1	?	0.794µM*	-2.2%	1.6%	20µM*	?	0.447µM*
Cn1c(=O)n2n(c1=O)[C@H]1[C@H](O)[C@H]3O[C@@H]3/C(=N/OCc3ccccc3)[C@@H]1CC2	-7.2%[11.5 µM]	11.6%[13.5 µM]	/	-8.9%[11.6 µM]	/	-10.8%[11.6 µM]	/
O=C(CN1C(=O)C2CCCCN2c2ccc(C(=O)N3CCCC3)cc21)NCc1ccc(F)cc1 (stereo unspecified)	3.3%	/	/	3.2%	/	3.8%	/
Cc1coc2cc3oc(=O)c(CCC(=O)NCc4ccccc4Cl)c(C)c3cc12	-5.1%	/	/	-9.1%	/	-8.5%	/
COCCN(C(=O)Cc1cccs1)C(C(=O)NCc1ccc(OC)cc1)c1ccc(C(C)C)cc1 (stereo unspecified)	?	0.282µM*	-7.3%	-19.9%	-22.7%	-5.0%	0.251µM*
Cc1cc(=O)oc2cc(O[C@@H]3O[C@H](C(=O)O)[C@@H](O)[C@H](O)[C@H]3O)ccc12	-1.9%	?	?	0.1%	?	-4.3%	/
CS(=O)(=O)c1ccc(Cn2c3c(c4cc(F)cc(F)c42)CCC[C@H]3CC(=O)O)cc1	?	0.112µM*	-25.5%	-11.6%	34.1%	1.7%	0.355µM*
COc1ccc(-n2c(Cc3cccs3)nnc2SCC(=O)Nc2ccc3c(c2)OCCO3)cc1	-14.1%	2µM*	-0.2%	-19.5%	-2.2%	13.3%	0.562µM*
CCOc1ccccc1OCCCn1c(-c2ccc(Cl)cc2)nc2ccccc2c1=O	-6.6%	/	/	-12.2%	/	?	/

Screening data deposited in PubChem by National Center for Advancing Translational Sciences (NCATS).
